A selection: hits, their analogues and other compounds. The true share with any hit is near 6.7%.
C diff HTS = inhibitors of Clostridium difficile growth | Clostridium difficile clinical isolate growth, OD600, 24 h; stronger effect = lower value | growth activity, negative = inhibition, % at 16 µg/mL (by protocol) | 86,000 compounds, 0.25% hits | AID 1259249;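 active means mean growth activity at or below -80% and every replicate also at or below -80%; inconclusive means mean at or below -80% but some replicate above -80%; inactive means mean growth activity above -80%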
Pf Dd2 growth = P. falciparum Dd2 growth inhibition | AID 1159554 | activity change, % at 10 µM | 94,000 compounds, 2.3% hits | SYBR Green, 72 h; stronger effect = lower value; in the data active means activity change below about -80%; inconclusive means no clear call, values can overlap the other calls
T cruzi growth-1 = T. cruzi proliferation inhibition | 77,000 compounds, 5.9% hits | T. cruzi beta-gal in NIH3T3, GalScreen luminescence, 90 h | AID 624255 | inhibition, % at 8.34 µM;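 active means mean inhibition above about 93%, with at least 55% of replicates each passing it, limit read from the data, passing the limit was not always enough; inconclusive means only one of those two conditions holds; inactive means neither condition holds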
T cruzi growth-2 = Trypanosoma cruzi proliferation inhibition; T. cruzi beta-gal in NIH3T3, GalScreen luminescence, 90 h; shares compounds with T cruzi growth-1; 5,600 compounds, 72% hits; inhibition, % at 8.35 µM;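 active means mean replicate inhibition above about 95% and at least 55% of replicates individually reaching it, limit read from the data; inconclusive means only one of the two criteria is met; inactive means neither criterion is met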
T cruzi growth-3 = inhibitors of T. cruzi proliferation | T. cruzi beta-gal in NIH3T3, GalScreen luminescence, 90 h | 5,600 compounds, 21% hits | inhibition, % at 2.09 µM | shares compounds with T cruzi growth-1;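 active means mean inhibition above about 95%, with at least 55% of replicates also reaching it, limit read from the data; inconclusive means meets just one of the two conditions; inactive means meets neither condition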
NIH3T3 tox = kills mouse NIH/3T3 fibroblasts; shares compounds with T cruzi growth-1; NIH/3T3 viability, CellTiter-Glo ATP luminescence, 90 h; cytotoxicity (signal decrease), % at 8.35 µM; 5,600 compounds, 14% hits; AID 651742;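 active means mean signal decrease across replicates above about 35% based on untreated-well scatter, with enough replicates individually passing, limit read from the data; inconclusive means no rule stated though some were filed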
NIH3T3 tox 2 = cytotoxicity in mouse NIH/3T3 fibroblasts; shares compounds with T cruzi growth-1; NIH/3T3 viability, CellTiter-Glo ATP luminescence, 90 h; 5,600 compounds, 56% hits; inhibition, % at 24.9 µM;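 active means mean loss of cell viability signal at or above a set limit, and enough replicates individually reaching it; inconclusive means meets only the mean limit or only the replicate share; inactive means meets neither condition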
Of the large screens only hits and unclear results are named; the others gave an inactive call (follow-up assays come after a bar, where shown).

O=C(Cc1cccnc1)N1CCCCN2[C@@H](CO)[C@@H](c3ccc(/C=C/c4ccccc4)cc3)[C@@H]2C1	T cruzi growth-1 108 | T cruzi growth-2 97 | T cruzi growth-3 inactive | NIH3T3 tox inactive | NIH3T3 tox 2 106
O=C(Cc1ccccn1)N1CCCCN2[C@H](CO)[C@H](c3ccc(C#Cc4ccccc4)cc3)[C@@H]2C1	T cruzi growth-1 116 | T cruzi growth-2 109 | T cruzi growth-3 inactive | NIH3T3 tox 36 | NIH3T3 tox 2 46
O=C(O)[C@@H]1[C@@H](CO)[C@@H]2Cn3c(ccc(-c4ccncc4)c3=O)[C@H]1N2S(=O)(=O)c1ccccc1F	none (no result: Pf Dd2 growth)
O=C(Cc1ccccn1)N1CCCCN2[C@H](CO)[C@@H](c3ccc(-c4ccccc4)cc3)[C@@H]2C1	none
N#Cc1cccc(-c2ccc([C@H]3[C@H](CO)N4CCCCN(C(=O)Cc5cccnc5)C[C@@H]34)cc2)c1	T cruzi growth-1 109 | T cruzi growth-2 103 | T cruzi growth-3 inactive | NIH3T3 tox inactive | NIH3T3 tox 2 55
COc1ccc(C#Cc2ccc([C@H]3[C@@H](CO)N4CCCCN(C(=O)Cc5cccnc5)C[C@H]34)cc2)cc1	T cruzi growth-1 115 | T cruzi growth-2 102 | T cruzi growth-3 inactive | NIH3T3 tox 46 | NIH3T3 tox 2 103
O=C(Cc1ccccn1)N1CCCCN2[C@@H](CO)[C@H](c3ccc(-c4ccc(F)cc4)cc3)[C@@H]2C1	T cruzi growth-1 101 | T cruzi growth-2 inconclusive | T cruzi growth-3 inactive | NIH3T3 tox inactive | NIH3T3 tox 2 34
Cc1ccccc1-c1ccc([C@@H]2[C@H](CO)N3CCCCN(C(=O)Cc4ccccn4)C[C@@H]23)cc1	T cruzi growth-1 inconclusive | T cruzi growth-2 inactive | T cruzi growth-3 inactive | NIH3T3 tox inactive | NIH3T3 tox 2 65
O=C(Cc1ccccc1)N1CC2(C1)[C@H](c1ccccc1)[C@H](CO)N2Cc1cccc(Cl)c1	none (no result: T cruzi growth-1)
CC=Cc1ccc2n(c1=O)C[C@@H]1[C@@H](CO)[C@H](C(=O)OC)[C@H]2N1C(=O)CC1CC1 (mixture of isomers)	none
N#Cc1cccc(-c2ccc([C@@H]3[C@H](CO)N4CCCCN(C(=O)Cc5cccnc5)C[C@@H]34)cc2)c1	none
N#Cc1cccc(-c2ccc([C@H]3[C@@H](CO)N4CCCCN(C(=O)Cc5cccnc5)C[C@H]34)cc2)c1	none
O=C(Cc1ccccn1)N1CCCCN2[C@H](CO)[C@@H](c3ccc(-c4ccccc4F)cc3)[C@@H]2C1	none
O=C(Cc1ccccn1)N1CCCCN2[C@@H](CO)[C@@H](c3ccc(-c4ccc(F)cc4)cc3)[C@@H]2C1	T cruzi growth-1 inconclusive | T cruzi growth-2 inactive | T cruzi growth-3 inactive | NIH3T3 tox inactive | NIH3T3 tox 2 41
CC(C)CC#Cc1ccc([C@@H]2[C@H](CO)N3CCCCN(C(=O)Cc4ccccn4)C[C@@H]23)cc1	T cruzi growth-1 97 | T cruzi growth-2 108 | T cruzi growth-3 inactive | NIH3T3 tox inactive | NIH3T3 tox 2 104
COC(=O)[C@@H]1[C@@H](CO)[C@@H]2Cn3c(ccc(-c4ccccc4F)c3=O)[C@H]1N2C(=O)C1CC1	none
COc1ccc(C#Cc2ccc([C@@H]3[C@@H](CO)N4CCCCN(C(=O)Cc5cccnc5)C[C@@H]34)cc2)cc1	T cruzi growth-1 108 | T cruzi growth-2 113 | T cruzi growth-3 inactive | NIH3T3 tox inactive | NIH3T3 tox 2 103
COc1ccc(C#Cc2ccc([C@H]3[C@H]4CN(C(=O)Cc5cccnc5)CCCCN4[C@H]3CO)cc2)cc1	T cruzi growth-1 104 | T cruzi growth-2 104 | T cruzi growth-3 inactive | NIH3T3 tox inactive | NIH3T3 tox 2 99
O=C(Cc1ccccn1)N1CCCCN2[C@H](C1)[C@H](c1ccc(-c3ccc(F)cc3)cc1)[C@@H]2CO	none
N#Cc1cccc(-c2ccc([C@@H]3[C@@H](CO)N4CCCCN(C(=O)Cc5cccnc5)C[C@H]34)cc2)c1	none
N#Cc1cccc(-c2ccc([C@@H]3[C@@H](CO)N4CCCCN(C(=O)Cc5ccncc5)C[C@H]34)cc2)c1	T cruzi growth-1 108 | T cruzi growth-2 inactive | T cruzi growth-3 inactive | NIH3T3 tox inactive | NIH3T3 tox 2 37
C/C=C/c1ccc([C@H]2[C@H](CO)N3CCCCN(C(=O)Cc4cccnc4)C[C@@H]23)cc1	none
COC(=O)C[C@H]1CC[C@H]2NC[C@H](O)COC[C@@H]2O1	none
O=C(Cc1ccccn1)N1CCCCN2[C@H](CO)[C@H](c3ccc(-c4ccccc4F)cc3)[C@@H]2C1	T cruzi growth-1 97 | T cruzi growth-2 109 | T cruzi growth-3 inactive | NIH3T3 tox inactive | NIH3T3 tox 2 inactive
O=C(Cc1cccnc1)N1CCCCN2[C@H](C1)[C@@H](c1ccc(/C=C/c3ccccc3)cc1)[C@@H]2CO	T cruzi growth-1 103 | T cruzi growth-2 105 | T cruzi growth-3 100 | NIH3T3 tox 48 | NIH3T3 tox 2 105
COc1ccc(C#Cc2ccc([C@H]3[C@H](CO)N4CCCCN(C(=O)Cc5cccnc5)C[C@@H]34)cc2)cc1	T cruzi growth-1 113 | T cruzi growth-2 106 | T cruzi growth-3 102 | NIH3T3 tox 43 | NIH3T3 tox 2 105
C[C@H]1CN([C@@H](C)CO)C(=O)CCCn2nncc2CO[C@@H]1CN(C)C(=O)Oc1ccc2ccccc2c1	none (no result: C diff HTS)
C/C=C/c1ccc([C@H]2[C@H]3CN(C(=O)Cc4cccnc4)CCCCN3[C@H]2CO)cc1	none
O=C(Cc1cccnc1)N1CCCCN2[C@H](CO)[C@@H](c3ccc(C#CC4(O)CCCC4)cc3)[C@@H]2C1	none
CCCC#Cc1ccc([C@@H]2[C@H](CO)N3CCCCN(C(=O)Cc4ccccn4)C[C@@H]23)cc1	none
COc1ccc(C#Cc2ccc([C@@H]3[C@H]4CN(C(=O)Cc5cccnc5)CCCCN4[C@H]3CO)cc2)cc1	T cruzi growth-1 99 | T cruzi growth-2 104 | T cruzi growth-3 inactive | NIH3T3 tox inactive | NIH3T3 tox 2 106
COC(=O)[C@H]1[C@H](CO)[C@H]2Cn3c(ccc(C4=CCCCC4)c3=O)[C@@H]1N2Cc1cccnc1	none
CC=Cc1ccc2n(c1=O)C[C@H]1[C@H](CO)[C@@H](C(=O)OC)[C@@H]2N1CC1CCCC1 (mixture of isomers)	none (no result: T cruzi growth-1)
COC(=O)[C@H]1[C@H](CO)[C@H]2Cn3c(ccc(-c4ccccc4F)c3=O)[C@@H]1N2C(=O)C1CC1	none
N#Cc1ccc(-c2ccc([C@H]3[C@H](CO)N4CCCCN(C(=O)Cc5ccccc5)C[C@@H]34)cc2)cc1	none
N#Cc1ccc(-c2ccc([C@@H]3[C@@H](CO)N4CCCCN(C(=O)Cc5ccccc5)C[C@H]34)cc2)cc1	none
Cc1ccccc1-c1ccc([C@H]2[C@@H](CO)N3CCCCN(C(=O)Cc4ccccn4)C[C@H]23)cc1	none
O=C(Cc1ccccc1)N1CC2(C1)[C@H](c1ccccc1)[C@H](CO)N2Cc1cccc(F)c1	none (no result: T cruzi growth-1)

Screening data as filed in PubChem BioAssay.
